Compounds without any hit were thinned out: in the full panel of roughly 79,000, 15% have a hit. A number with no mark means an inactive call. Calls of active or inactive are those of the source. Cut-off read from the data, not from the text of the source: active = growth inhibition above about 70%; inactive = the rest.
What was measured:
[1] = NCI Yeast Anticancer Drug Screen. Data for the rad52 strain (AID 147);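 note: 0% = growth of vehicle-treated control cultures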; details: S. cerevisiae rad52 mutant growth inhibition, hits give high values
Procedure, shortened: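 The repair-mutant yeast strain was incubated with compounds, then growth was read and inhibition derived relative to vehicle.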

[2] = NCI Yeast Anticancer Drug Screen. Data for the wt1 strain (AID 149);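 note: 0% = growth of vehicle-treated wt1 cultures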; details: S. cerevisiae wt1 strain (SPY 50644) growth inhibition, hits give high values
Procedure, shortened: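 Compounds are added to wt1 yeast cultures. Growth is then measured. Inhibition is expressed relative to vehicle-treated controls.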

[3] = NCI Yeast Anticancer Drug Screen. Data for the rad50EPP+ strain (AID 151);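 note: 0% = growth of vehicle-treated control cultures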; details: S. cerevisiae rad50 mutant strain, hits give high values
Procedure, shortened: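 Vehicle-normalised growth inhibition; rad50EPP+ yeast strain, altered in DNA damage repair, compound-treated.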

[4] = NCI Yeast Anticancer Drug Screen. Data for the mgt1 strain (AID 153); details: S. cerevisiae mgt1 mutant growth inhibition, hits give high values
Procedure, shortened: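 Vehicle-normalized growth inhibition is determined in mgt1 yeast, a strain selected for a defined alteration in DNA repair or cell cycle control.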

[5] = NCI Yeast Anticancer Drug Screen. Data for the rad50 strain (AID 155);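 note: 0% = growth of vehicle-only cultures of the same strain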; details: S. cerevisiae rad50 strain growth inhibition, hits give high values
Procedure, shortened: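 Inhibition values express reduced yeast growth in compound-treated cultures relative to vehicle-treated controls.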

[6] = NCI Yeast Anticancer Drug Screen. Data for the mec2-1 strain (AID 157); details: S. cerevisiae mec2-1 strain, hits give high values
Procedure, shortened: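 Mutant yeast (mec2-1) grown with compound; growth inhibition relative to vehicle control reported.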

[7] = NCI Yeast Anticancer Drug Screen. Data for the rad14 strain (AID 159);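 note: 0% = growth of vehicle-treated control cultures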; details: S. cerevisiae rad14 strain growth inhibition, hits give high values
Procedure, shortened: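 A mutant yeast strain defective in DNA damage repair is treated with compound; inhibition of its growth is scored against untreated, vehicle-exposed cultures.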

[8] = NCI Yeast Anticancer Drug Screen. Data for the sgs1 mgt1 strain (AID 161);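 note: 0% = growth of cultures given vehicle only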; details: S. cerevisiae sgs1 mgt1 strain, hits give high values
Procedure, shortened: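 Yeast cells carrying a defined DNA-repair defect were exposed to test compounds. Growth inhibition was measured relative to vehicle-treated controls.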

[9] = NCI Yeast Anticancer Drug Screen. Data for the CLN2oe strain (AID 163);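 note: 0% = growth of vehicle-only control cultures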; details: S. cerevisiae CLN2oe strain, hits give high values
Procedure, shortened: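 Compounds are applied to yeast harbouring a defined cell-cycle control change; reduced growth compared with vehicle-treated controls gives the value.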

[10] = NCI Yeast Anticancer Drug Screen. Data for the cln2 rad14 strain (AID 165);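 note: 0% = growth equal to vehicle treated cultures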; details: S. cerevisiae cln2 rad14 strain, hits give high values
Procedure, shortened: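 Readout is yeast growth inhibition versus vehicle-treated controls, using a strain with cln2 and rad14 alterations exposed to compound.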

[11] = NCI Yeast Anticancer Drug Screen. Data for the bub3 strain (AID 167); details: S. cerevisiae bub3 mutant strain, hits give high values
Procedure, shortened: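 Steps: expose the mutant yeast strain to compound; grow alongside vehicle-treated cultures; measure growth; express inhibition against the vehicle cultures.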

[12] = NCI Yeast Anticancer Drug Screen. Data for the wt2 strain (AID 169);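 note: 0% = growth of vehicle-treated yeast cultures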; details: S. cerevisiae wt2 strain growth inhibition, hits give high values
Procedure, shortened: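 Against vehicle-treated controls, the growth of yeast exposed to each compound was compared, and the inhibition was recorded.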

[13] = NCI Yeast Anticancer Drug Screen. Data for the sgs1 strain (AID 173);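 note: 0% = growth of vehicle-only control cultures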; details: S. cerevisiae sgs1 mutant, hits give high values
Procedure, shortened: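 Each compound was added to cultures of the altered yeast strain. Growth was recorded, and inhibition was derived by comparison with vehicle controls.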

[14] = NCI Yeast Anticancer Drug Screen. Data for the mlh1 rad18 strain (AID 175); details: S. cerevisiae mlh1 rad18 strain growth inhibition, hits give high values
Procedure, shortened: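 Genetically defined yeast (DNA repair-deficient) exposed to compounds; growth inhibition determined relative to vehicle.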

[15] = NCI Yeast Anticancer Drug Screen. Data for the rad18 strain (AID 177); details: S. cerevisiae rad18 mutant growth inhibition, hits give high values
Procedure, shortened: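 Vehicle-treated cultures served as the baseline for scoring compound-induced growth inhibition in DNA-repair-mutant yeast.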

[16] = at 5.0 µM (retest, dose inferred, filed as 0.5)
[17] = at 50.0 µM (retest, dose inferred, filed as 5.0)

SMILES: O=C(c1ccc(Cl)cc1)C1OC12C(=O)Nc1ccccc12 (stereo not drawn)
- growth inhibition ([1]; at 1.2 µM): 20%
- growth inhibition ([1]; at 3.7 µM): 99% (active)
- growth inhibition ([1]; at 11.0 µM): 99% (active)
- growth inhibition ([1]; at 33.0 µM): 99% (active)
- growth inhibition ([1]; at 100.0 µM): 99% (active)
- growth inhibition ([2]; at 1.2 µM): 1%
- growth inhibition ([2]; at 3.7 µM): 25%
- growth inhibition ([2]; at 11.0 µM): 98% (active)
- growth inhibition ([2]; at 33.0 µM): 98% (active)
- growth inhibition ([2]; at 100.0 µM): 99% (active)
- growth inhibition ([3]; at 1.2 µM): 17%
- growth inhibition ([3]; at 3.7 µM): 99% (active)
- growth inhibition ([3]; at 11.0 µM): 99% (active)
- growth inhibition ([3]; at 33.0 µM): 99% (active)
- growth inhibition ([3]; at 100.0 µM): 99% (active)
- growth inhibition ([4]; at 1.2 µM): 31%
- growth inhibition ([4]; at 3.7 µM): 100% (active)
- growth inhibition ([4]; at 11.0 µM): 100% (active)
- growth inhibition ([4]; at 33.0 µM): 100% (active)
- growth inhibition ([4]; at 100.0 µM): 99% (active)
- growth inhibition ([5]; at 1.2 µM): 13%
- growth inhibition ([5]; at 3.7 µM): 99% (active)
- growth inhibition [5, 16]: 100% (active)
- growth inhibition ([5]; at 11.0 µM): 99% (active)
- growth inhibition ([5]; at 33.0 µM): 99% (active)
- growth inhibition [5, 17]: 99% (active)
- growth inhibition ([5]; at 50.0 µM): 99.5% (active)
- growth inhibition ([5]; at 100.0 µM): 99% (active)
- growth inhibition ([6]; at 1.2 µM): 38%
- growth inhibition ([6]; at 3.7 µM): 99% (active)
- growth inhibition [6, 16]: 100% (active)
- growth inhibition ([6]; at 11.0 µM): 99% (active)
- growth inhibition ([6]; at 33.0 µM): 99% (active)
- growth inhibition [6, 17]: 100% (active)
- growth inhibition ([6]; at 50.0 µM): 99.7% (active)
- growth inhibition ([6]; at 100.0 µM): 99% (active)
- growth inhibition ([7]; at 1.2 µM): 24%
- growth inhibition ([7]; at 3.7 µM): 99% (active)
- growth inhibition ([7]; at 11.0 µM): 99% (active)
- growth inhibition ([7]; at 33.0 µM): 99% (active)
- growth inhibition ([7]; at 100.0 µM): 99% (active)
- growth inhibition [8, 16]: 100% (active)
- growth inhibition [8, 17]: 100% (active)
- growth inhibition ([8]; at 50.0 µM): 99.5% (active)
- growth inhibition ([9]; at 1.2 µM): 5%
- growth inhibition ([9]; at 3.7 µM): 40%
- growth inhibition ([9]; at 11.0 µM): 99% (active)
- growth inhibition ([9]; at 33.0 µM): 99% (active)
- growth inhibition ([9]; at 100.0 µM): 98% (active)
- growth inhibition [10, 16]: 100% (active)
- growth inhibition [10, 17]: 100% (active)
- growth inhibition ([10]; at 50.0 µM): 99.7% (active)
- growth inhibition ([11]; at 1.2 µM): 43%
- growth inhibition ([11]; at 3.7 µM): 99% (active)
- growth inhibition [11, 16]: 100% (active)
- growth inhibition ([11]; at 11.0 µM): 99% (active)
- growth inhibition ([11]; at 33.0 µM): 99% (active)
- growth inhibition [11, 17]: 100% (active)
- growth inhibition ([11]; at 50.0 µM): 99.7% (active)
- growth inhibition ([11]; at 100.0 µM): 99% (active)
- growth inhibition ([12]; at 1.2 µM): 9%
- growth inhibition ([12]; at 3.7 µM): 99% (active)
- growth inhibition ([12]; at 11.0 µM): 99% (active)
- growth inhibition ([12]; at 33.0 µM): 99% (active)
- growth inhibition ([12]; at 100.0 µM): 99% (active)
- growth inhibition ([13]; at 1.2 µM): 8%
- growth inhibition ([13]; at 3.7 µM): 99% (active)
- growth inhibition ([13]; at 11.0 µM): 99% (active)
- growth inhibition ([13]; at 33.0 µM): 99% (active)
- growth inhibition ([13]; at 100.0 µM): 99% (active)
- growth inhibition [14, 16]: 100% (active)
- growth inhibition [14, 17]: 100% (active)
- growth inhibition ([14]; at 50.0 µM): 99.5% (active)
- growth inhibition ([15]; at 1.2 µM): 6%
- growth inhibition ([15]; at 3.7 µM): 99% (active)
- growth inhibition ([15]; at 11.0 µM): 99% (active)
- growth inhibition ([15]; at 33.0 µM): 98% (active)
- growth inhibition ([15]; at 100.0 µM): 99% (active)
